Assay results published in the supplement of paper PMC10849652.
Targets with a hit are over-represented here; the source holds about 8,800 in all. About 0.5% of all pairs of compound and target were hits.

Columns and labels:
Experiment in all cases: log2 fold change, soluble protein after heating vs DMSO (PISA); higher = thermal stabilisation; K562 lysate, 10 uM; active = over 0.2 and 3.5 SD of the protein, either way, in both replicates (recomputed)
nilotinib = compound: Cc1cn(-c2cc(NC(=O)c3ccc(C)c(Nc4nccc(-c5cccnc5)n4)c3)cc(C(F)(F)F)c2)cn1 [nilotinib]
Method in brief: (§1)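 Following dounce homogenisation of K562 pellets in PBS pH 7.4 with 1 mM MgCl2, crude extract at 1 mg/mL protein was incubated for 30 min with 10 μM compound. Aliquots were then heated for 3 min over 48°C-58°C and pooled, NP-40 was added to 0.5% at 4°C, and soluble protein was recovered as the supernatant at 21,000xg for 90 min. Channel-sum-equalised TMTpro 16plex LC-MS/MS quantified this protein. Each value, from duplicates, is a log-two fold change in thermal stability relative to solvent controls.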

[1] = compound: Cc1nc(Nc2n[nH]c3c2CN(C(=O)N[C@H](CN(C)C)c2ccccc2)C3(C)C)c2sccc2n1
Method in brief: as §1

dasatinib = compound: Cc1nc(Nc2ncc(C(=O)Nc3c(C)cccc3Cl)s2)cc(N2CCN(CCO)CC2)n1 [dasatinib]
Method in brief: as §1

[2] = compound: Cc1ncc(-c2ccnc(Nc3ccc(S(C)(=O)=O)cc3)n2)n1C(C)C
Method in brief: as §1

[3] = compound: Cn1cc(-c2ccc3c(c2)CCN3C(=O)Cc2cccc(C(F)(F)F)c2)c2c(N)ncnc21
Method in brief: as §1

quisinostat = compound: Cn1cc(CNCC2CCN(c3ncc(C(=O)NO)cn3)CC2)c2ccccc21 [quisinostat]
Method in brief: as §1

tipifarnib = compound: Cn1cncc1[C@@](N)(c1ccc(Cl)cc1)c1ccc2c(c1)c(-c1cccc(Cl)c1)cc(=O)n2C [tipifarnib]
Method in brief: as §1

[4] = compound: NC(=O)Nc1cc(-c2cccc(F)c2)sc1C(=O)N[C@H]1CCCNC1
Method in brief: as §1

[5] = compound: NC(=O)c1cnc(N[C@@H]2CCCC[C@@H]2N)nc1Nc1cccc(-n2nccn2)c1
Method in brief: as §1

[6] = compound: NC1(c2ccc(-c3nc4ccn5c(=O)[nH]nc5c4cc3-c3ccccc3)cc2)CCC1
Method in brief: as §1

[7] = compound: NCC(=O)Nc1ccc(-n2nc(C(F)(F)F)cc2-c2ccc3c(ccc4ccccc43)c2)cc1
Method in brief: as §1

vorinostat = compound: O=C(CCCCCCC(=O)Nc1ccccc1)NO [vorinostat]
Method in brief: as §1

silmitasertib = compound: O=C(O)c1ccc2c(c1)nc(Nc1cccc(Cl)c1)c1ccncc12 [silmitasertib]
Method in brief: as §1

[8] = compound: O=C1NC(=O)C(c2cnc3ccccn23)=C1c1cn2c3c(cc(F)cc13)CN(C(=O)N1CCCCC1)CC2
Method in brief: as §1

entospletinib = compound: c1cn2cc(-c3ccc4cn[nH]c4c3)nc(Nc3ccc(N4CCOCC4)cc3)c2n1 [entospletinib]
Method in brief: as §1

Measured: log2 fold change

CLPTM1L (UniProt Q96KA5)
inactive: nilotinib 0.037 | [1] -0.005 | dasatinib 0.006 | [2] 0 | [3] -0.016 | quisinostat 0.011 | tipifarnib -0.026 | [4] 0.046 | [5] 0.016 | [6] -0.069 | [7] -0.045 | vorinostat 0.136 | silmitasertib 0.012 | [8] 0.012 | entospletinib -0.039

CNOT2 (UniProt Q9NZN8)
inactive: nilotinib 0.013 | [1] -0.011 | dasatinib -0.024 | [2] 0.009 | [3] -0.018 | quisinostat -0.026 | tipifarnib -0.074 | [4] 0.024 | [5] 0.02 | [6] -0.001 | [7] 0.044 | silmitasertib 0.015 | [8] -0.009 | entospletinib -0.015
active: vorinostat -0.207

CMTM3 (UniProt Q96MX0)
active: vorinostat -0.516
inactive: nilotinib 0.07 | [1] 0.048 | dasatinib 0.05 | [2] 0.144 | [3] 0.015 | quisinostat 0.023 | tipifarnib -0.111 | [4] -0.115 | [5] -0.055 | [6] -0.026 | [7] 0.05 | silmitasertib -0.004 | [8] -0.03 | entospletinib -0.004

DDX54 isoform 2 (UniProt Q8TDD1)
UniProt Q8TDD1, sequence (Q8TDD1 whole entry, looked up): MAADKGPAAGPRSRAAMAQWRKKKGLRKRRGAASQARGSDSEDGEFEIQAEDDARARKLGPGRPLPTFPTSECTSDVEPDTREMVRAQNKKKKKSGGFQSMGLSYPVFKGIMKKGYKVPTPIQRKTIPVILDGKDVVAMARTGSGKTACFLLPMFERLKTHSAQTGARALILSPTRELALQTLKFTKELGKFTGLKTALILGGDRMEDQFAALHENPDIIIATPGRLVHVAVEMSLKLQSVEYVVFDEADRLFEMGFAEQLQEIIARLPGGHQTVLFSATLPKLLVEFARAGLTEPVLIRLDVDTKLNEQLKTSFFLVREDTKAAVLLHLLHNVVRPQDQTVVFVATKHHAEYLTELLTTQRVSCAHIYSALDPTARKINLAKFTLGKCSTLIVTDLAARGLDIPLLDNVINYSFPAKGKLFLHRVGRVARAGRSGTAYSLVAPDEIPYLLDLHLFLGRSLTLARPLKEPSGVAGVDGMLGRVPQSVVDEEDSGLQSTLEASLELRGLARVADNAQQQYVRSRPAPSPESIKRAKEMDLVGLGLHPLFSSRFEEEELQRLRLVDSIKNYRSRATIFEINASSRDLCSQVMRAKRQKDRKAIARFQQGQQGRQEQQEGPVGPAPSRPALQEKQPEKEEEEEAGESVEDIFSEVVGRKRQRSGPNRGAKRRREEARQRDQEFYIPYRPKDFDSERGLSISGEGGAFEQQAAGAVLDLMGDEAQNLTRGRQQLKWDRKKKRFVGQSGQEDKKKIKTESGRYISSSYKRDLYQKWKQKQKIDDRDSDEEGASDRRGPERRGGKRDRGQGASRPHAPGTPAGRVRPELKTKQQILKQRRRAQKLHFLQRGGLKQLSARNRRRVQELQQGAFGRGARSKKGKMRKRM
inactive: nilotinib 0.047 | [1] -0.035 | dasatinib 0.002 | [2] 0.019 | [3] 0.089 | quisinostat 0.042 | tipifarnib -0.023 | [4] 0.021 | [5] 0.001 | [6] 0.011 | [7] 0.131 | vorinostat 0.066 | silmitasertib -0.006 | [8] -0.008 | entospletinib -0.009

DONSON (UniProt Q9NYP3)
UniProt Q9NYP3, sequence (Q9NYP3 whole entry, looked up): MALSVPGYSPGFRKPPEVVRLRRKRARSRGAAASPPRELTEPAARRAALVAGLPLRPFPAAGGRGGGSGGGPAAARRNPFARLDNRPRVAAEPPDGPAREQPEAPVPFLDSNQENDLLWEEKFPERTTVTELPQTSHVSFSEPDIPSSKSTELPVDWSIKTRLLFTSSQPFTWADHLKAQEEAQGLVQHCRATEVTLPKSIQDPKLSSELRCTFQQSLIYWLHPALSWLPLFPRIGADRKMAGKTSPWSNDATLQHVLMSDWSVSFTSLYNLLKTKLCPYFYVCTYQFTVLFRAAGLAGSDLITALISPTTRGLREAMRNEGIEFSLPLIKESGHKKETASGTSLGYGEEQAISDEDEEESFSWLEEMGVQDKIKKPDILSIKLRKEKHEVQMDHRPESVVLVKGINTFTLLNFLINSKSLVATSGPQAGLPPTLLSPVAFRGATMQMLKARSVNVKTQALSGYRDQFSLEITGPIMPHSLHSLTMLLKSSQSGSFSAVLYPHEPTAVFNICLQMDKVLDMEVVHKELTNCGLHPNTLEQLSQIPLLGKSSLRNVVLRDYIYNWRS
active: vorinostat -0.401
inactive: nilotinib 0.035 | [1] 0.004 | dasatinib -0.031 | [2] 0.066 | [3] -0.035 | quisinostat -0.051 | tipifarnib -0.024 | [4] -0.003 | [5] -0.022 | [6] 0.082 | silmitasertib -0.123 | [8] 0.032

CYP24A1 (UniProt Q07973)
UniProt Q07973, sequence (Q07973 whole entry, looked up): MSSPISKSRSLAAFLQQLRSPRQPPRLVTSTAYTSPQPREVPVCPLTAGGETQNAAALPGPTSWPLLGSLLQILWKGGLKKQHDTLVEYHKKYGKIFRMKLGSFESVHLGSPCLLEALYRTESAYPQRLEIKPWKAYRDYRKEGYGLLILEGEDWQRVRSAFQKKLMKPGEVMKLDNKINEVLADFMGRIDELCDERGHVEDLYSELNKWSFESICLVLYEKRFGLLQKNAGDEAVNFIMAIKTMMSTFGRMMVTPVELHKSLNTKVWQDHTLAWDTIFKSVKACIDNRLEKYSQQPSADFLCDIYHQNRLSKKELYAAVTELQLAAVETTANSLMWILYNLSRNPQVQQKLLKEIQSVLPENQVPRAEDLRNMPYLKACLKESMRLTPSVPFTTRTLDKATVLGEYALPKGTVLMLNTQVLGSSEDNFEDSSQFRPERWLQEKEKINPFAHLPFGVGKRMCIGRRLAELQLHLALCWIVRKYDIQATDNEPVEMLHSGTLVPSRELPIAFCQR
inactive: nilotinib 0.036 | [1] -0.029 | dasatinib -0.049 | [2] 0.015 | [3] 0.008 | quisinostat -0.33 | tipifarnib -0.018 | [4] 0.04 | [5] 0.068 | [6] -0.161 | [7] 0.187 | vorinostat 0.119 | silmitasertib 0.019 | [8] 0.081 | entospletinib 0.002

DCTN1 isoform 4 (UniProt Q14203)
inactive: nilotinib 0.304 | [1] -0.331 | dasatinib -0.163 | [2] -0.288 | [3] -0.051 | quisinostat -0.064 | tipifarnib -0.064 | [4] 0.074 | [5] 0.139 | [6] 0.169 | [7] 0.144 | vorinostat -0.143 | silmitasertib -0.027 | [8] 0.011 | entospletinib -0.085

DHRS11 (UniProt Q6UWP2)
UniProt Q6UWP2, sequence (Q6UWP2 whole entry, looked up): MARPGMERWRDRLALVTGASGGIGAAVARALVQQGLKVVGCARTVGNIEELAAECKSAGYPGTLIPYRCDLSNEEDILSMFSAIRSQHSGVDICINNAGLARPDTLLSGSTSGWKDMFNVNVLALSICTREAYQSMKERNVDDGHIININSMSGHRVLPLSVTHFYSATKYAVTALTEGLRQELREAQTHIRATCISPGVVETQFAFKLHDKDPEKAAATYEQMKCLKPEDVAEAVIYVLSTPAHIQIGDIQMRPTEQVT
active: vorinostat -0.255
inactive: nilotinib 0.058 | [1] 0.017 | dasatinib -0.018 | [2] 0.008 | [3] 0.03 | quisinostat 0.024 | tipifarnib 0.002 | [4] 0.037 | [5] 0.002 | [6] 0 | [7] -0.006 | silmitasertib -0.014 | [8] 0.02 | entospletinib -0.011

CUX1 isoform 3 (UniProt P39880)
UniProt P39880, sequence (P39880 whole entry, looked up): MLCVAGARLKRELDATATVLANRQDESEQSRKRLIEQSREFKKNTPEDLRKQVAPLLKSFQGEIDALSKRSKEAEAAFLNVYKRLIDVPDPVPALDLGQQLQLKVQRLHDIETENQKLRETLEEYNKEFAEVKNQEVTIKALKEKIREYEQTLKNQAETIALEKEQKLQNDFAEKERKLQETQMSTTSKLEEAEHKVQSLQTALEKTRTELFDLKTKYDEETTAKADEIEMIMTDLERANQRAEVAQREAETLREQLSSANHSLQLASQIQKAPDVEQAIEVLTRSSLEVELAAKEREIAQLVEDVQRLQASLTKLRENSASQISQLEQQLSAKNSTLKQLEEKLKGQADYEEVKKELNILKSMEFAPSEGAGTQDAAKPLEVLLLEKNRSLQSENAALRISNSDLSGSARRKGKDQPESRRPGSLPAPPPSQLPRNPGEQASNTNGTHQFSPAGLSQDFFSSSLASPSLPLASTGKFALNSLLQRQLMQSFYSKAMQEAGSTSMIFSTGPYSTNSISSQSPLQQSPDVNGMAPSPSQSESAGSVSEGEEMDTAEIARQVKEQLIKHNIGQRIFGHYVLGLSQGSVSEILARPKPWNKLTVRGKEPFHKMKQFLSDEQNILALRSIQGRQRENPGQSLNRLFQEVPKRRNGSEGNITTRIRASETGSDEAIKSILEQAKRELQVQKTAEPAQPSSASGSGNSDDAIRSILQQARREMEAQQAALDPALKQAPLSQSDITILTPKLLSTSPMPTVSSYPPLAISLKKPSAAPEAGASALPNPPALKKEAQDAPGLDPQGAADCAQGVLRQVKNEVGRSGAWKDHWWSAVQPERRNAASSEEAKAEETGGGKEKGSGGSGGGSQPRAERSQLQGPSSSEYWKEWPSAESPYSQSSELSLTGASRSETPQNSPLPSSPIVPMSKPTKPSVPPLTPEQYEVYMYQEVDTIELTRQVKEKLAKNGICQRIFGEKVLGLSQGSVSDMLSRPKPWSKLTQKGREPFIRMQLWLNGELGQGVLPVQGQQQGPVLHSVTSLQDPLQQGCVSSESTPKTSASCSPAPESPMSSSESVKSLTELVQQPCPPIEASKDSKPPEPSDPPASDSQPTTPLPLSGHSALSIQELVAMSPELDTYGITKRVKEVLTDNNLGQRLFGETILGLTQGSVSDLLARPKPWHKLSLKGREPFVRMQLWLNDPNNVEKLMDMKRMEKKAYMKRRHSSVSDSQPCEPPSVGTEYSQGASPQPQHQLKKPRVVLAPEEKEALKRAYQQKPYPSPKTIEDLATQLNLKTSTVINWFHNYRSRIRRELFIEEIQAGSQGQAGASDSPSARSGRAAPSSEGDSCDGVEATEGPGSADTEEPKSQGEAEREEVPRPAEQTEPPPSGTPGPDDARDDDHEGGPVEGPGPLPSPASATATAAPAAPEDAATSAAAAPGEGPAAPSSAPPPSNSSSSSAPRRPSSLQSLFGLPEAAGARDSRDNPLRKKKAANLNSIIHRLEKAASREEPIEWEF
inactive: nilotinib -0.029 | [1] 0.026 | dasatinib -0.04 | [2] 0.012 | [3] 0.006 | quisinostat -0.02 | tipifarnib -0.057 | [4] 0.006 | [5] 0.03 | [6] -0.015 | [7] 0.008 | vorinostat 0.005 | silmitasertib 0.025 | [8] -0.022 | entospletinib -0.014

CLCN3 isoform 2 (UniProt P51790)
active: vorinostat -0.286
inactive: nilotinib 0.017 | [1] -0.018 | dasatinib -0.012 | [2] 0.006 | [3] -0.008 | quisinostat 0.01 | tipifarnib -0.012 | [4] 0.04 | [5] 0.022 | [6] 0.024 | [7] -0.059 | silmitasertib 0.033 | [8] -0.024 | entospletinib 0.046

DCTN1 (UniProt Q14203)
inactive: nilotinib 0.008 | [1] -0.005 | dasatinib -0.025 | [2] 0.012 | [3] 0.017 | quisinostat 0.001 | tipifarnib -0.001 | [4] 0.011 | [5] 0.009 | [6] -0.007 | [7] 0.011 | silmitasertib -0.003 | [8] 0.012 | entospletinib 0.001
active: vorinostat -0.261

DERA (UniProt Q9Y315)
UniProt Q9Y315, sequence (Q9Y315 whole entry, looked up): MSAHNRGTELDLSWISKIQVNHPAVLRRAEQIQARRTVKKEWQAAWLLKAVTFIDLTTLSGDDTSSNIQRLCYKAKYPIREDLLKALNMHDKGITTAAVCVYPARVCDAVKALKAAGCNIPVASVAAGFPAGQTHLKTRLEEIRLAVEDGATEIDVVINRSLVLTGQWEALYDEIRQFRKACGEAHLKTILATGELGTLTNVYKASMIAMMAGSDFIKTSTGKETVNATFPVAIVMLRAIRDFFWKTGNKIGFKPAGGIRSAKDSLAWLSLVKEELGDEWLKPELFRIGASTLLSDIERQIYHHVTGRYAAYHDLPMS
inactive: nilotinib 0.037 | [1] -0.027 | dasatinib 0.057 | [2] 0.006 | [3] -0.017 | quisinostat -0.008 | tipifarnib 0.08 | [4] -0.017 | [5] -0.021 | [6] 0 | [7] -0.015 | vorinostat 0.063 | silmitasertib -0.003 | [8] 0.018 | entospletinib 0

CINP isoform 3 (UniProt Q9BW66)
inactive: nilotinib -0.13 | [1] 0.065 | dasatinib -0.073 | [2] 0.19 | [3] 0.024 | quisinostat 0.015 | tipifarnib -0.009 | [4] 0.034 | [5] 0.03 | [7] 0.084 | [8] 0.043 | entospletinib 0.009

CUL1 (UniProt Q13616)
inactive: nilotinib 0.025 | [1] 0.022 | dasatinib 0.034 | [2] 0.028 | [3] 0.027 | quisinostat 0.017 | tipifarnib 0.001 | [4] -0.021 | [5] -0.011 | [6] -0.004 | [7] 0.001 | vorinostat 0.072 | silmitasertib 0.006 | [8] -0.007 | entospletinib 0.009

DHRS13 (UniProt Q6UX07)
UniProt Q6UX07, sequence (Q6UX07 whole entry, looked up): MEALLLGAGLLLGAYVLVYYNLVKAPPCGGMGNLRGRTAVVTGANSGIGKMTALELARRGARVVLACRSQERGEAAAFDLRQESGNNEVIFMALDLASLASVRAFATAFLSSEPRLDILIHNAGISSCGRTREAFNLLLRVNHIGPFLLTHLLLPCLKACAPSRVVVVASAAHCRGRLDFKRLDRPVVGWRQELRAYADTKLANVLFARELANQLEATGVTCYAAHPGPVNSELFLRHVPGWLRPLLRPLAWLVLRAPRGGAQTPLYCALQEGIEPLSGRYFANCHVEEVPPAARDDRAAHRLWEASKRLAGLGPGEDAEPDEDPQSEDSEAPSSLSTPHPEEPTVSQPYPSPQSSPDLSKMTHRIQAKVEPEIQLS
active: vorinostat 1.11
inactive: nilotinib 0.133 | [1] 0.385 | dasatinib 0.048 | [2] -0.142 | [3] 0.142 | quisinostat 0.078 | tipifarnib -0.223 | [4] -0.011 | [5] -0.08 | [6] -0.121 | silmitasertib 0.059 | [8] -0.001

CSNK1D (UniProt P48730)
UniProt P48730, sequence (P48730 whole entry, looked up): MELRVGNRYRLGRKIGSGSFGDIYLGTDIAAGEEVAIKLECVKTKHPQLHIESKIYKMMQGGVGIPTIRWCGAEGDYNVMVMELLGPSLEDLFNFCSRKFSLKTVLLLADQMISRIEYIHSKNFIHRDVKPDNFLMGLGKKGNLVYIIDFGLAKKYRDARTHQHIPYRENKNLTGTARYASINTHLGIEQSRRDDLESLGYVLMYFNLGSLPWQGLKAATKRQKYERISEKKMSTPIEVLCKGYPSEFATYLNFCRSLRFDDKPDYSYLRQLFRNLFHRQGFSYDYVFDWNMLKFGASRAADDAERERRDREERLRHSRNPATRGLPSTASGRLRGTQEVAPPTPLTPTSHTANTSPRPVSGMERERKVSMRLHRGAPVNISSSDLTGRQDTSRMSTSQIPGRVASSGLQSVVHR
active: [2] -0.551
inactive: nilotinib 0.199 | [1] -0.384 | dasatinib 0.028 | [3] -0.059 | quisinostat -0.049 | tipifarnib -0.139 | [4] 0.021 | [5] 0.072 | [7] 0.002 | [8] -0.002 | entospletinib -0.076

COPZ1 isoform 4 (UniProt P61923)
UniProt P61923, sequence (P61923 whole entry, looked up): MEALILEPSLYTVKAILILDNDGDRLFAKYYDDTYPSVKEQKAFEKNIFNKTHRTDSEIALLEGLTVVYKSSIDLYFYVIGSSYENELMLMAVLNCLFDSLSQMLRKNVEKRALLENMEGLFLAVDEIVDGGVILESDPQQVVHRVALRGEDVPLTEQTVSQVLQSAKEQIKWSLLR
inactive: nilotinib 0.012 | [1] 0 | dasatinib 0.015 | [2] 0.088 | [3] 0.023 | quisinostat 0.289 | tipifarnib 0.002 | [4] -0.029 | [5] -0.103 | [6] 0.037 | [7] -0.068 | vorinostat 0.188 | silmitasertib -0.032 | [8] 0.163 | entospletinib -0.025

CSNK1G3 (UniProt Q9Y6M4)
active: [1] 0.428 | [2] 0.388 | [4] 0.397
inactive: nilotinib -0.029 | dasatinib 0.002 | [3] 0.014 | quisinostat -0.067 | tipifarnib 0.001 | [5] 0 | [6] 0.086 | [7] -0.004 | vorinostat -0.011 | silmitasertib 0.055 | [8] -0.029 | entospletinib 0.039
